Results filed as inconclusive are left out. Activity calls are given as the source filed them. Rule for the calls: active = hit-call score of the fitted dose curve at least 0.9, where 1 is the maximum; inconclusive = response in the unintended direction; inactive = score below 0.9. Peptide text beside a SMILES is read from it.

human Peripheral-type Benzodiazepine Receptor (PBR), TSPO (gene 706), sequence (P30536 whole entry, looked up): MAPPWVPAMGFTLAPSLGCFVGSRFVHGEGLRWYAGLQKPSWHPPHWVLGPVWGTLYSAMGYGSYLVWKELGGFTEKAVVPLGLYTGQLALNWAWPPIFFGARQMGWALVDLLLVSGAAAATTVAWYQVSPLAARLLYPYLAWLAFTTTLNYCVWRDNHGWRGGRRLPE
rat Thyrotropin Releasing Hormone Receptor (TRH), Trhr (gene 25570), sequence (Q01717 whole entry, looked up): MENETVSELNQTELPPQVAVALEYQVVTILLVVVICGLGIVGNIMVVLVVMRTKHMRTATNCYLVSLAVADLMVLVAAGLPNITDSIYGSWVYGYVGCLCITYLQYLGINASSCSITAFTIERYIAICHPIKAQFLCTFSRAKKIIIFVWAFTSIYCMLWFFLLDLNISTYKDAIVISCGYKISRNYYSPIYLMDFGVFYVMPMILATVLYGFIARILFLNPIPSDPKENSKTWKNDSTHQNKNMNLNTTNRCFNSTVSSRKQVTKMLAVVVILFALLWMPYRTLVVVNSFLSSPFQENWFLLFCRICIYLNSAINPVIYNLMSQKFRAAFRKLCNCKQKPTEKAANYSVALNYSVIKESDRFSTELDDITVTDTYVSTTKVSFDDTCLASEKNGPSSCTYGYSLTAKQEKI
rat Peripheral-type Benzodiazepine Receptor (PBR), Tspo (gene 24230), sequence (P16257 whole entry, looked up): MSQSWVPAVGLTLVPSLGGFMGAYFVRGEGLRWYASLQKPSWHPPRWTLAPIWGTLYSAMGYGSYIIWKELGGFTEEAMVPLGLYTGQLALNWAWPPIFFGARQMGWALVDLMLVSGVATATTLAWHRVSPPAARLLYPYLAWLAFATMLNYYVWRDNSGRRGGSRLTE

The target of one assay is human Opioid Receptor Mu (Opiate Mu), OPRM1 (gene 4988) (UniProt P35372). Kind of assay: NVS_GPCR_hOpiate_mu: NovaScreen (NVS) G Protein-Coupled Receptor Assay for human Opioid Receptor Mu (Opiate Mu) (AID 2283290).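 Note: hits lower bound tracer signal versus DMSO meaning displacement of the ligand.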 Summed up: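 CHO-derived receptor protein, cell-free; radioligand displacement, filtration + scintillation counting, read at 2.5 h. DMSO = negative control/baseline. Primary: 25 uM single conc, duplicate; secondary: concentration series.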
human Opioid Receptor Mu (Opiate Mu), OPRM1 (gene 4988), sequence (P35372 whole entry, looked up): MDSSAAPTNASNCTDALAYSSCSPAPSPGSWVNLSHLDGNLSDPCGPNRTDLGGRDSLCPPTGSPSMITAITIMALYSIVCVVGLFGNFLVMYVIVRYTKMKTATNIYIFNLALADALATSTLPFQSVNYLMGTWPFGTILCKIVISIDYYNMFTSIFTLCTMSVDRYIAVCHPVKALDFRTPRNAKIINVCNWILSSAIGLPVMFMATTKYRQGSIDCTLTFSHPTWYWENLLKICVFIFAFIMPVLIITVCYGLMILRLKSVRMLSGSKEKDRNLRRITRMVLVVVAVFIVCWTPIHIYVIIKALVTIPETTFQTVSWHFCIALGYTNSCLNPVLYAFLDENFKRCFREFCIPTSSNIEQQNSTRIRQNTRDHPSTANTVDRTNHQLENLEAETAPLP
With `CC(C)CCCCCOC(=O)CS`, the concentration at half-maximal activity (AC50) (in general, the concentration at which the activity in the assay is half-maximal) is 39.8 µM (active).
Take `CC(C=O)c1ccccc1` (stereo unspecified): the call was inactive.
In the case of `CC1=C(O)C(=O)C(C)O1` (stereo unspecified), the outcome was inactive.

Another assay concerns the target rat Thyrotropin Releasing Hormone Receptor (TRH), Trhr (gene 25570) (UniProt Q01717). Put plainly: NVS_GPCR_rTRH: NovaScreen (NVS) G Protein-Coupled Receptor Assay for rat Thyrotropin Releasing Hormone Receptor (TRH) (AID 2283329).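 Note: hit means lower bound tracer signal versus DMSO baseline.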 Summed up:
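Rat forebrain membrane prep, radioligand displacement, filter scintillation readout at 4 h. Single conc 25 uM, duplicate; actives retested as concentration series. DMSO = negative control/baseline.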
For `CN(C)Cc1cc(CN(C)C)c(O)c(CN(C)C)c1`, the outcome was inactive.
Regarding `CCOC(=O)c1ccc(C)cc1`, the molecule was called inactive.
Turning to `CCCCC(C=O)CC` (stereo unspecified), the outcome was inactive.
For `CCCCCCC=O`, the call was inactive.
With `O=C(OCc1ccccc1)c1ccc(O)cc1`, the call was inactive.
The same measure, in the same setting: for `COC(=O)[C@H](Cc1ccccc1)NC(=O)[C@@H](N)CC(=O)O` (H-Asp-Phe-OMe) the value was “inactive”.
`CC(C)(C)NC(=O)[C@H]1CC[C@H]2[C@@H]3CC[C@H]4NC(=O)C=C[C@]4(C)[C@H]3CC[C@]12C`: the molecule was classed as inactive.
Same read-out and setting: for `CC(CCC(=O)O)(c1ccc(O)cc1)c1ccc(O)cc1` the value was “inactive”; for `CC1=NN(c2ccc(S(=O)(=O)O)cc2)C(=O)C1N=Nc1ccccc1` (stereo unspecified), “inactive”; for `Oc1ccc(-c2ccccc2)c(Cl)c1`, “inactive”.
Consider `CCCCNC(=S)NCCCC`, for which the outcome was inactive.
Regarding `CCCCC(=O)O`, the outcome was inactive.
With `CC(=O)OC(C)c1ccccc1` (stereo unspecified), the molecule was called inactive.
The same measure, in the same setting: for `C=C1C[C@H]2[C@@H]3C=C(C)C4=CC(=O)CC[C@]4(C)[C@H]3CC[C@]2(C)[C@@]1(OC(C)=O)C(C)=O` the value was “inactive”; for `CCOC(=O)c1ccccc1C`, “inactive”; for `CC(=O)OC1CCCCC1C(C)(C)C` (stereo unspecified), “inactive”.
Regarding `C/C=C/C=C/CCCCCCCO`, the call was inactive.
On the same count and under the same terms, the result for `CCCCC(CC)COS(=O)(=O)O` (stereo unspecified) reads “inactive”; that for `CCCCNS(=O)(=O)c1ccccc1`, “inactive”.
`CC1=CCC2CC1C2(C)C` (stereo unspecified): the molecule was classed as inactive.
`CCN1CN(CC)CN(CC)C1`: the result was inactive.
With `CCCCCCO`, the molecule was called inactive.
With `CCCCCCCCCC[N+](C)(CCCCCCCCCC)CCC[Si](OC)(OC)OC`, the molecule was called inactive.

The target in a further assay is human Peripheral-type Benzodiazepine Receptor (PBR), TSPO (gene 706) (UniProt P30536). Put plainly: NVS_MP_hPBR: NovaScreen (NVS) Membrane Protein Assay for human Peripheral-type Benzodiazepine Receptor (PBR) (AID 2283331).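 Note: hits reduce radioligand binding relative to DMSO baseline.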 Summed up:
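Human colonic cell membranes were incubated with test chemical for 1 hour; radioligand binding was measured by filter-based scintillation counting. Primary screen ran in duplicate at 25 uM, with actives followed in concentration series; loss of signal versus DMSO baseline.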
Take `O=C(OCc1ccccc1)c1ccc(O)cc1`: the AC50 is 6.36 µM (active).
`CN(C)c1ccc2nc3ccc(=[N+](C)C)cc-3sc2c1`: the AC50 is 10.2 µM (active).
With `CCCCNC(=S)NCCCC`, the molecule was classed as inactive.
For `C=C1C[C@H]2[C@@H]3C=C(C)C4=CC(=O)CC[C@]4(C)[C@H]3CC[C@]2(C)[C@@]1(OC(C)=O)C(C)=O`, the half-maximal activity concentration (AC50) was 0.732 µM (active).
For `C/C=C/C=C/CCCCCCCO`, the half-maximal activity concentration (AC50) is 12.2 µM (active).
Regarding `COc1ccc(C(=O)/C(Br)=C\C(=O)O)cc1`, the AC50 was 9.63 µM (active).

The target of another assay is rat Peripheral-type Benzodiazepine Receptor (PBR), Tspo (gene 24230) (UniProt P16257). Kind of assay: NVS_MP_rPBR: NovaScreen (NVS) Membrane Protein Assay for rat Peripheral-type Benzodiazepine Receptor (PBR) (AID 2283335). A digest of the protocol:
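Radioligand displacement, rat kidney membrane prep, 1 h exposure, filter-based scintillation read; DMSO baseline, loss-of-signal scored. Primary screen at 25 uM in duplicate, actives followed up in concentration series.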
Take `O=C(OCc1ccccc1)c1ccc(O)cc1`: the AC50 was 3.77 µM (active).
For the molecule `CCCCNC(=S)NCCCC`, the AC50 is 5.23 µM (active).
Take `CCCCNS(=O)(=O)c1ccccc1`: the half-maximal activity concentration (AC50) is 25 µM (active).

For the next assay, the target named is bovine Estrogen Receptor (ER), ESR1 (gene 407238) (UniProt P49884). Put plainly: NVS_NR_bER: NovaScreen (NVS) Nuclear Receptor Binding Assay for bovine Estrogen Receptor (ER) (AID 2283345).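 Note: actives lower the bound radioligand count which means they displace the ER ligand.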 A digest of the protocol: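 Scintillation counting of displaced radioligand gave the readout; bovine uterine membrane extract supplied the receptor. Measured 18 h post-dose, normalized to DMSO baseline. Single 25 uM duplicate screen preceded concentration-response follow-up.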
bovine Estrogen Receptor (ER), ESR1 (gene 407238), sequence (P49884 whole entry, looked up): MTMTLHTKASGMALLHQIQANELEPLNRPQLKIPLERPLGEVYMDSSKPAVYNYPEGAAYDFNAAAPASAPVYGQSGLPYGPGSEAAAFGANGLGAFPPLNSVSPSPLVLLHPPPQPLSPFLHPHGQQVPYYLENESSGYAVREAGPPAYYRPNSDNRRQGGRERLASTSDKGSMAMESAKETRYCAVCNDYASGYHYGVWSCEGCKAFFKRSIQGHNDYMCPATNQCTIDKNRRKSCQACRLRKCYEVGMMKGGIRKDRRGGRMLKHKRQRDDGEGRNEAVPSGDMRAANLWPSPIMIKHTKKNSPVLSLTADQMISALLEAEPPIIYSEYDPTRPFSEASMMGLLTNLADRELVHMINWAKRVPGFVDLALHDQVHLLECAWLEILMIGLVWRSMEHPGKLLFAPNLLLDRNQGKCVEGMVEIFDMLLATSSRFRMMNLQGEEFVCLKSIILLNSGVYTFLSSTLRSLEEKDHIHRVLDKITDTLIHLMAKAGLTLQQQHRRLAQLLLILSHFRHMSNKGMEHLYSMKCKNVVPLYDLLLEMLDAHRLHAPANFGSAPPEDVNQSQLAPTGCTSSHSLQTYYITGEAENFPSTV
For the molecule `O=C(OCc1ccccc1)c1ccc(O)cc1`, the AC50 is 1.18 µM (active).
On to `CC(C)(C)NC(=O)[C@H]1CC[C@H]2[C@@H]3CC[C@H]4NC(=O)C=C[C@]4(C)[C@H]3CC[C@]12C`, for which the call was inactive.
For `CC(CCC(=O)O)(c1ccc(O)cc1)c1ccc(O)cc1`, the concentration at half-maximal activity (AC50) is 12.2 µM (active).
Consider `Oc1ccc(-c2ccccc2)c(Cl)c1`, for which the outcome was inactive.
The same measure, in the same setting: for `C=C1C[C@H]2[C@@H]3C=C(C)C4=CC(=O)CC[C@]4(C)[C@H]3CC[C@]2(C)[C@@]1(OC(C)=O)C(C)=O` the value was “inactive”; for `CCCCCCCCCC[N+](C)(CCCCCCCCCC)CCC[Si](OC)(OC)OC`, “inactive”.

For the origin of these results see PubChem BioAssay (EPA / NIEHS).
